The results in this text go back to PubChem BioAssay (EPA / NIEHS).

Structures are written as SMILES. Activity calls are given as the source filed them. How the source made its calls: active means hit-call score of the fitted dose curve at least 0.9, where 1 is the maximum; inactive means score below 0.9.

Conditions in all cases: mRNA level, 48 h; actives raise or lower the signal
Read-out in experiment [1]: adenosine kinase (ADK) gene, ADK (gene 132)
Kind of experiment: LTEA_HepaRG_ADK: Life Technologies and Expression Analysis (LTEA) Assay for adenosine kinase (ADK) gene using HepaRG (AID 2283471). In outline: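 HepaRG (human liver), 48 h chemical exposure, 8-pt half-log series, top 100 uM, 0.5% DMSO vehicle. Readout: ADK mRNA by qRT-PCR vs housekeeping genes; bidirectional curve fit relative to DMSO baseline.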

Read-out in experiment [2]: Alpha-fetoprotein (AFP) gene, AFP (gene 174)
Kind of experiment: LTEA_HepaRG_AFP: Life Technologies and Expression Analysis (LTEA) Assay for Alpha-fetoprotein (AFP) gene using HepaRG (AID 2283472). In outline: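 AFP transcript measured by TaqMan qRT-PCR with three housekeeping genes for normalization, after 48 h chemical treatment of HepaRG cells (top 100 uM, half-log steps, 0.5% DMSO). Gain or loss fitted against vehicle.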

Read-out in a further experiment: BCL2L11 (gene 10018)
Kind of experiment: LTEA_HepaRG_BCL2L11: Life Technologies and Expression Analysis (LTEA) Assay for Bcl-2 (BCL2L11) gene using HepaRG (AID 2283473). The method in brief:
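Cells were plated, cultured 48 h, switched to serum-free induction medium, then dosed in duplicate for 48 h at eight half-log concentrations up to 100 uM. Lysates underwent RNA isolation and TaqMan qRT-PCR; gain or loss versus DMSO was fitted.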

Read-out in experiment [3]: Apolipoprotein A-V (APOA5) gene, APOA5 (gene 116519)
Put plainly: LTEA_HepaRG_APOA5: Life Technologies and Expression Analysis (LTEA) Assay for Apolipoprotein A-V (APOA5) gene using HepaRG (AID 2283474). The method in brief: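 Human liver HepaRG cells are treated 48 h with test chemicals (100 uM top, half-log dilutions, 0.5% DMSO). APOA5 mRNA induction or loss is measured by qRT-PCR relative to vehicle.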

Read-out in experiment [4]: Apoptosis regulator Bcl-2 (Homo sapiens) (UniProt P10415)
Kind of experiment: LTEA_HepaRG_BCL2: Life Technologies and Expression Analysis (LTEA) Assay for Bcl-2 gene using HepaRG (AID 2283475). The method in brief: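 qRT-PCR of BCL2 transcript, normalized to three housekeeping genes (ACTB, GAPDH, POLR2A), after 48 h chemical exposure of HepaRG cells; concentrations top 100 uM with half-log dilutions, 0.5% DMSO vehicle, duplicates; changes up or down fitted relative to vehicle.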

Read-out in experiment [5]: Bcl-2 (BID) gene, BID (gene 637)
Kind of experiment: LTEA_HepaRG_BID: Life Technologies and Expression Analysis (LTEA) Assay for Bcl-2 (BID) gene using HepaRG (AID 2283476). The method in brief: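 Duplicate 48 h treatments of HepaRG cells in serum-free induction medium spanned 100 uM downward in half-log steps, 0.5% DMSO. Transcript change quantified by qRT-PCR against three housekeeping genes, fitted up or down versus DMSO.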

Read-out in experiment [6]: Cytochrome P450 (CYP24A1), CYP24A1 (gene 1591)
Kind of experiment: LTEA_HepaRG_CYP24A1: Life Technologies and Expression Analysis (LTEA) Assay for Cytochrome P450 (CYP24A1) using HepaRG (AID 2283478). The method in brief:
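Human liver HepaRG cultures receive each chemical for 48 h across an eight-point half-log series topping at 100 uM in 0.5% DMSO. Induction or suppression of CYP24A1 mRNA is scored relative to vehicle after housekeeping-gene normalization.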

Read-out in experiment [7]: cysteine-aspartic acid protease (CASP8), CASP8 (gene 841)
Kind of experiment: LTEA_HepaRG_CASP8: Life Technologies and Expression Analysis (LTEA) Assay for cysteine-aspartic acid protease (CASP8) using HepaRG (AID 2283480). In outline: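 Concentration-response in duplicate up to 100 uM (half-log steps, 0.5% DMSO) on differentiated HepaRG cultures for 48 h. Expression change of CASP8 mRNA is determined by TaqMan qRT-PCR with housekeeping-gene normalization.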

Chain of Apoptosis regulator Bcl-2 (Homo sapiens) (P10415 whole entry, looked up): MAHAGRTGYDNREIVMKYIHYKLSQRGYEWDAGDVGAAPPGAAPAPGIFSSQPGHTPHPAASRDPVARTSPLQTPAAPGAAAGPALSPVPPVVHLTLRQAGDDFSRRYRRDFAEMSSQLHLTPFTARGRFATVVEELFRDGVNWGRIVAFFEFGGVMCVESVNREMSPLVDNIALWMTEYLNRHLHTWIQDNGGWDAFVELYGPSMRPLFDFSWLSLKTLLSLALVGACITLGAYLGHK

In general, AC50 refers to the midpoint of the concentration-response curve, whichever way the signal moves. As for `N#Cc1nn(-c2c(Cl)cc(C(F)(F)F)cc2Cl)c(N)c1S(=O)C(F)(F)F` (configuration not stated), the compound was called inactive (in experiment [1]; with BCL2L11 (gene 10018); in experiment [5]; in experiment [6]; in experiment [7]). Further, the AC50 in experiment [2] is 15.9 µM (active); in experiment [3], 54.4 µM (active); in experiment [4], 34.6 µM (active).
Consider `CCCCNC(=O)n1c(NC(=O)OC)nc2ccccc21`, for which the result (in experiment [1]; in experiment [2]; with BCL2L11 (gene 10018); in experiment [3]; in experiment [4]; in experiment [5]) was inactive. Further, the call in experiment [6] and in experiment [7] was inactive.
For the compound `O=C(O)COc1nc(Cl)c(Cl)cc1Cl`, the result (in experiment [1]; in experiment [2]; with BCL2L11 (gene 10018); in experiment [3]; in experiment [4]; in experiment [5]) was inactive. For the same compound, the outcome in experiment [6] and in experiment [7] was inactive.
Regarding `C=CC1(C)OC(=O)N(c2cc(Cl)cc(Cl)c2)C1=O` (configuration not stated), the compound was called inactive (in experiment [1]; in experiment [2]; with BCL2L11 (gene 10018); in experiment [3]; in experiment [4]; in experiment [5]). The outcome in experiment [6] and in experiment [7] was inactive.
Take `C=CCC1=C(C)[C@@H](OC(=O)[C@@H]2[C@@H](C=C(C)C)C2(C)C)CC1=O`: the outcome (in experiment [1]; with BCL2L11 (gene 10018); in experiment [3]; in experiment [4]; in experiment [5]; in experiment [6]) was inactive. Moreover, the outcome in experiment [7] was inactive. Further, the AC50 in experiment [2] is 50 µM (active).
For the compound `Cc1cc(Cl)ccc1OCC(=O)O`, the result (in experiment [1]; in experiment [2]; with BCL2L11 (gene 10018); in experiment [3]; in experiment [4]; in experiment [5]) was inactive. In addition, the call in experiment [6] and in experiment [7] was inactive.
`CC1=C(C(=O)Nc2ccccc2)SCCO1`: the compound was classed as inactive (in experiment [1]; in experiment [2]; with BCL2L11 (gene 10018); in experiment [4]; in experiment [5]; in experiment [6]). Besides, the outcome in experiment [7] was inactive. For the same compound, the AC50 in experiment [3] was 50 µM (active).
For the compound `COC(=O)N(OC)c1ccccc1COc1ccn(-c2ccc(Cl)cc2)n1`, the concentration at half-maximal activity (AC50) in experiment [1] is 77.8 µM (active); in experiment [2], 24.9 µM (active); in the experiment with BCL2L11 (gene 10018), 20.5 µM (active); in experiment [3] it was 3.56 µM (active); in experiment [4], 89.9 µM (active); in experiment [5], 75.3 µM (active). For the same compound, the AC50 in experiment [7] was 80.1 µM (active). For the same compound, the compound was classed as inactive in experiment [6].
In the case of `CC1COC(Cn2cncn2)(c2ccc(Oc3ccc(Cl)cc3)cc2Cl)O1` (configuration not stated), the outcome (in experiment [1]; with BCL2L11 (gene 10018); in experiment [7]) was inactive. In addition, the AC50 is 11 µM (active) in experiment [2]; 12.8 µM (active) in experiment [3]; 12.8 µM (active) in experiment [4]; 12 µM (active) in experiment [5]; 50 µM (active) in experiment [6].
For `Cc1ccc(-c2c(Cl)nc(C#N)n2S(=O)(=O)N(C)C)cc1`, the AC50 was 50 µM (active) in experiment [1]; 3.99 µM (active) in experiment [2]; 74.2 µM (active) in experiment [3]; 87.4 µM (active) in experiment [4]; 0.01 µM (active) in experiment [6]; 89.8 µM (active) in experiment [7]. The outcome (with BCL2L11 (gene 10018); in experiment [5]) was inactive.
Consider `CCON=C(CC)C1=C(O)CC(c2c(C)cc(C)cc2C)CC1=O` (configuration not stated), for which the compound was called inactive (in experiment [1]; in experiment [2]; with BCL2L11 (gene 10018); in experiment [3]; in experiment [4]; in experiment [5]). For the same compound, the call in experiment [6] and in experiment [7] was inactive.
As to `CCCCC(CC)COC(=O)c1ccccc1C(=O)OCC(CC)CCCC` (configuration not stated), the call (in experiment [1]; in experiment [2]; with BCL2L11 (gene 10018); in experiment [3]; in experiment [4]; in experiment [5]) was inactive. For the same compound, the compound was called inactive in experiment [6] and in experiment [7].
For the compound `CCOc1cc(Oc2ccc(C(F)(F)F)cc2Cl)ccc1[N+](=O)[O-]`, the call (in experiment [1]; in the experiment with BCL2L11 (gene 10018); in experiment [5]; in experiment [6]; in experiment [7]) was inactive. The AC50 in experiment [2] was 39.1 µM (active); in experiment [3], 30.8 µM (active); in experiment [4], 33.5 µM (active).
Turning to `CCCC1COC(Cn2cncn2)(c2ccc(Cl)cc2Cl)O1` (configuration not stated), the outcome (in experiment [1]; with BCL2L11 (gene 10018); in experiment [5]; in experiment [6]; in experiment [7]) was inactive. Also, the AC50 in experiment [2] is 24 µM (active); in experiment [3] it was 47.4 µM (active); in experiment [4] it was 33.7 µM (active).
